The values that follow come from PubChem BioAssay (NCI).

SMILES strings stand for the structures. Where “and” joins values, the source holds several entries; their conditions need not be identical. Equal values may be shown once. About 83,000 compounds went through this panel and 20% of them were active in at least one assay; those are over-represented in the sample as a whole.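 Activity criterion: percent growth below 10, measured after cells in 96-well plates were exposed to a single compound concentration for 48 hours.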 A number with no mark means an inactive call. Calls of active or inactive are those of the source.

This assay deals with MDA-MB-468 breast. Briefly: NCI-60 one-dose screen, 48 h (100 = growth as untreated, 0 = no growth, -100 = all killed). Conditions: 10 µM unless noted.
Take `COC(=O)c1cccc(NC2=CC(=O)C(C)=C(C)C2=O)c1`: the growth was 65.9%.

`Cc1cc(N2CCOCC2)nc(NCc2cc(Nc3ccnc4cc(Cl)ccc34)ccc2F)n1`: the growth is -71.9% (active).

In the case of `COCCOc1ccc(-c2csc(NC(=O)CN3CCN(CCO)CC3)n2)cc1NS(=O)(=O)c1cccc2c(N(C)C)cccc12`, the growth was 60.7%.

For `CCc1ccc(C2=C/C(=C/c3ccccc3)C(=O)N2CCc2ccc(S(N)(=O)=O)cc2)cc1`, the growth is 109%.

Take `CCOC(=O)CSc1nc2sc3c(c2c(=O)n1-c1ccccc1)CCCCC3`: the growth is 122%.

On to `c1ccc(-c2nc3ccccc3s2)cc1`, for which the growth is 96.4%.

For the molecule `Clc1ccc2nc(-c3ccc(-c4ccc(/C=N/NC5=NCCN5)cc4)s3)cn2c1`, the growth was 96.1%.

Regarding `COc1cc(/C=N/NC(=O)c2cnn3c2NC(c2ccccc2)C3)ccc1OCc1ccccc1` (stereo not given), the growth was 1.21% (active).

In the case of `COc1ccccc1S(=O)Nc1ccccc1` (stereo not given), the growth is 97.2%.

On to `O=C(Nc1ccc(Cl)c([N+](=O)[O-])c1)Nc1nc2ccccc2s1`, for which the growth is 40.6%.

As to `CN(C)CCCNC1=C(Cl)C(=O)c2ccccc2C1=O`, the growth is -8.11% (active) and -54.1% (active).

Take `Nc1c(C(=O)c2ccccc2)sc2nc(-c3cccs3)cc(-c3cccs3)c12`: the growth was 30.8%.

On to `Nc1ccc(-c2csc(-n3[nH]c(=O)ccc3=O)n2)cc1`, for which the growth was 99.3%.

In the case of `O=C1c2cc(Cl)ccc2-c2c(O)cc(Cl)cc21`, the growth is 48.6%.

As for `CCO/C=N/C1=C(C#N)C(c2ccc(Cl)cc2)c2sc3c(C)cccc3c2O1` (stereo not given), the growth was -3.01% (active).
